Compounds without any hit were thinned out: in the full panel of roughly 83,000, 20% have a hit.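 Each cell line was grown in a 96-well plate and treated with one concentration of compound for 48 hours. Values below 10 were considered active.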 Activity calls are given as the source filed them.
Columns and labels:
Test in all cases: NCI-60 one-dose screen, 48 h (100 = growth as untreated, 0 = no growth, -100 = all killed)
Settings in all cases: 10 µM unless noted
T-47D breast = tested on: T-47D breast
BT-549 breast = tested on: BT-549 breast
MDA-MB-435 melanoma = tested on: MDA-MB-435 melanoma
SW-620 colon = tested on: SW-620 colon
MCF7 breast = tested on: MCF7 breast
HCT-116 colon = tested on: HCT-116 colon
HCC-2998 colon = tested on: HCC-2998 colon
KM12 colon = tested on: KM12 colon

Measured: growth

CCN(CC)CCOc1ccc2ccc(=O)oc2c1
inactive: T-47D breast 97.5% | BT-549 breast 102% | MDA-MB-435 melanoma 112% | SW-620 colon 101% | MCF7 breast 97.6% | HCT-116 colon 100% | HCC-2998 colon 90.5% | KM12 colon 103%

COc1cc2ncnc(Nc3ccc(S(=O)(=O)Nc4nccs4)cc3)c2cc1OCCCN1CCCC1
inactive: T-47D breast 105% | BT-549 breast 105% | MDA-MB-435 melanoma 99.7% | SW-620 colon 103% | MCF7 breast 99.6% | HCT-116 colon 97.3% | HCC-2998 colon 112% | KM12 colon 121%

CC(O)CNC(Cc1ccccc1)c1ccc2c(c1)OCO2 (centres undefined)
inactive: T-47D breast 47.2% | BT-549 breast 57.9% | MDA-MB-435 melanoma 99.6% | SW-620 colon 92.8% | MCF7 breast 91.5% | HCT-116 colon 62.1% | HCC-2998 colon 104% | KM12 colon 99.3%

CC(C)(C)OC(=O)CN1CCc2c(sc3ncnc(N4CCN(c5ccc(F)cc5)CC4)c23)C1
inactive: T-47D breast 63.9% | BT-549 breast 76.1% | MDA-MB-435 melanoma 93.3% | SW-620 colon 77.7% | MCF7 breast 90.6% | HCT-116 colon 87.3% | HCC-2998 colon 100% | KM12 colon 83%

Cc1cc(NCCCNc2ccnc3cc(Cl)ccc23)nc(Nc2ccc(C(=O)N3CCCCC3)cc2)n1
active: T-47D breast -32.8% | MDA-MB-435 melanoma -72.5% | SW-620 colon -0.272% | MCF7 breast 6.95% | HCT-116 colon -38.3% | HCC-2998 colon 0.124%
inactive: BT-549 breast 69.8% | KM12 colon 26.1%

CC1=Nc2cnc(Nc3ccc(N4CCCCC4)cc3)nc2Nc2ccccc21
inactive: T-47D breast 46.9% | BT-549 breast 42.5% | MDA-MB-435 melanoma 89.7% | SW-620 colon 96% | MCF7 breast 72.5% | HCT-116 colon 59% | HCC-2998 colon 106% | KM12 colon 54.9%

c1ccc(-c2ccc3c(c2)C2(CCNCC2)CN3)cc1
inactive: T-47D breast 80.3% | BT-549 breast 99.3% | MDA-MB-435 melanoma 106% | SW-620 colon 93.6% | MCF7 breast 80.2% | HCT-116 colon 87.1% | HCC-2998 colon 103% | KM12 colon 87.7%

Cc1ccc(OCCOCCOCCOCCOCCOc2ccc(C)n(O)c2=S)c(=S)n1O
inactive: T-47D breast 15.1% | BT-549 breast 26% | MDA-MB-435 melanoma 32.6% | SW-620 colon 27.9% | MCF7 breast 11.5% | HCT-116 colon 18% | KM12 colon 23%
active: HCC-2998 colon -7.72%

COc1ccc(C2[C@@H](Cl)C(=O)N2c2cc(OC)c(OC)c(OC)c2)cc1Cl (some centres undefined)
inactive: T-47D breast 43.3% | SW-620 colon 21.9% | MCF7 breast 14.4% | HCC-2998 colon 22.8% | KM12 colon 16.3%
active: BT-549 breast -19.1% | MDA-MB-435 melanoma -20.7% | HCT-116 colon -9.69%

O=c1ccc2ccc(OCCN3CCCCC3)cc2o1
inactive: T-47D breast 95.5% | BT-549 breast 100% | MDA-MB-435 melanoma 101% | SW-620 colon 93.9% | MCF7 breast 106% | HCT-116 colon 89% | HCC-2998 colon 98% | KM12 colon 104%

CCCCO[C@@H]1C=C2[C@H]3CC(C)(C)C(=O)C[C@]3(C(=O)O[C@@H]3O[C@H](CO[C@@H]4O[C@H](CO)[C@@H](OC5OC(C)C(O)C(O)C5O)[C@H](O)[C@H]4O)[C@@H](O)[C@H](O)[C@H]3O)CC[C@@]2(C)[C@]2(C)CC[C@H]3C(C)(C)C(=O)CC[C@]3(C)[C@@H]12 (some centres undefined)
inactive: T-47D breast 67.4% | BT-549 breast 57.6% | MDA-MB-435 melanoma 51.9% | SW-620 colon 67.5% | MCF7 breast 55.5% | HCT-116 colon 64.9% | HCC-2998 colon 82.7% | KM12 colon 75.2%

CN1c2ccccc2S(=O)(=O)n2c(SCC(=O)Nc3nc4ccc(F)cc4s3)nnc21
inactive: T-47D breast 112% | BT-549 breast 122% | MDA-MB-435 melanoma 117% | SW-620 colon 107% | MCF7 breast 88.2% | HCT-116 colon 110% | HCC-2998 colon 128% | KM12 colon 97.7%

CCn1cc(C(=O)N/N=C/c2cccc(F)c2)c(=O)c2cc(F)c(N3CCNC(C)C3)c(F)c21 (centres undefined)
active: MDA-MB-435 melanoma -74.7% | SW-620 colon -84.6% | MCF7 breast -83.5% | HCC-2998 colon -80.6% | KM12 colon -26.8%
inactive: T-47D breast 72.3% | BT-549 breast 82.9% | HCT-116 colon 71.2%

Oc1c(I)cc(I)cc1CN(Cc1ccccn1)Cc1ccccn1
inactive: T-47D breast 22.4% | BT-549 breast 30.7% | MDA-MB-435 melanoma 35.6% | SW-620 colon 22.2% | MCF7 breast 13.4% | HCT-116 colon 18.1% | HCC-2998 colon 35.1% | KM12 colon 26.8%

CN(C)CCC(CCN(C)C)(C(=O)O)c1ccccc1
inactive: T-47D breast 104% | BT-549 breast 96.5% | MDA-MB-435 melanoma 106% | SW-620 colon 110% | MCF7 breast 94.1% | HCT-116 colon 104% | HCC-2998 colon 101% | KM12 colon 102%

O=C1OCC2=C1C(c1ccccc1)c1cc3c(cc1N2CCO)OCCO3 (centres undefined)
inactive: T-47D breast 50.5% | BT-549 breast 14.1% | SW-620 colon 21.1%
active: MDA-MB-435 melanoma -32% | MCF7 breast 8.47% | HCT-116 colon 6.08% | HCC-2998 colon 0.753% | KM12 colon 9.35%

O=c1oc2ccccc2cc1-c1nn(-c2ccccc2)cc1-c1nn[nH]n1
inactive: T-47D breast 100% | BT-549 breast 103% | MDA-MB-435 melanoma 99.5% | SW-620 colon 102% | MCF7 breast 94.8% | HCT-116 colon 96.5% | HCC-2998 colon 110% | KM12 colon 106%

C=C[C@@]1(C)CC(=O)[C@@H](C(C)(C)c2cn(C)c3ccc(Br)cc23)C[C@@H]1O[Si](C)(C)C(C)(C)C
inactive: T-47D breast 89.6% | BT-549 breast 111% | MDA-MB-435 melanoma 101% | SW-620 colon 97.3% | MCF7 breast 80.1% | HCT-116 colon 89.7% | HCC-2998 colon 109% | KM12 colon 100%

O=C(/C=C/C12c3ccccc3C(c3ccccc31)C1C(=O)NC(=O)C12)c1ccc(I)cc1 (centres undefined)
inactive: T-47D breast 38.9% | BT-549 breast 46.1% | MDA-MB-435 melanoma 31.2% | SW-620 colon 25% | MCF7 breast 16.5% | HCT-116 colon 35.8% | HCC-2998 colon 100% | KM12 colon 57.8%

C#Cc1cccc(NC(=O)C2CCCCN2C(=O)CCl)c1 (centres undefined)
active: T-47D breast -4.16% [8.25 µM] | BT-549 breast -55.9% [8.25 µM] | MDA-MB-435 melanoma -57.3% [8.25 µM] | SW-620 colon -59.9% [8.25 µM] | MCF7 breast -7.64% [8.25 µM] | HCT-116 colon -30.7% [8.25 µM] | HCC-2998 colon -18.7% [8.25 µM] | KM12 colon -34.2% [8.25 µM]

C=C(C)[C@@H]1CC[C@]2(C(=O)N3CCN(C)CC3)CC[C@]3(C)[C@H](CC[C@@H]4[C@@](C)(CCC(=O)O)[C@H](C(=C)C)CC[C@]43C)[C@@H]12
inactive: T-47D breast 85.7% | BT-549 breast 96.8% | MDA-MB-435 melanoma 93.6% | SW-620 colon 99.7% | MCF7 breast 82.8% | HCT-116 colon 68.2% | HCC-2998 colon 93.8% | KM12 colon 68.7%

COc1ccc2[nH]cc(-c3nonc3-c3c[nH]c4ccc(Br)cc34)c2c1
inactive: BT-549 breast 74.9% | MDA-MB-435 melanoma 65.8% | SW-620 colon 59.5% | MCF7 breast 31.2% | HCT-116 colon 36.7% | HCC-2998 colon 22.2% | KM12 colon 15.5%
active: T-47D breast 3.83%

COCCOC(C)C(/C=N/NC(N)=S)=N/NC(N)=S (centres undefined)
active: HCT-116 colon 6.21%
inactive: T-47D breast 28.7% | BT-549 breast 90.1% | MDA-MB-435 melanoma 87.4% | SW-620 colon 61.7% | MCF7 breast 19.2% | HCC-2998 colon 94.2% | KM12 colon 92.2%

O=C(/C=C/c1ccccc1)c1cccc2ccccc12
active: SW-620 colon 9.3%
inactive: T-47D breast 32.9% | BT-549 breast 62.5% | MDA-MB-435 melanoma 16.8% | MCF7 breast 11.6% | HCT-116 colon 32% | HCC-2998 colon 48.3% | KM12 colon 37.4%

O=C(Oc1ccc2c(c1)sc1nc(-c3ccccc3)[nH]c(=O)c12)C(F)(F)F
inactive: T-47D breast 32.3% | BT-549 breast 44.3% | SW-620 colon 18.4% | MCF7 breast 17.1% | HCT-116 colon 19.8% | HCC-2998 colon 31.2% | KM12 colon 11.2%
active: MDA-MB-435 melanoma -55.4%

COC(=O)/C(CCC=C(C)C)=C1\[C@@H](OC(C)=O)C[C@@]2(C)[C@H]1C/C(=N/O)[C@H]1[C@@]3(C)CC/C(=N\O)[C@@H](C)[C@@H]3CC[C@@]12C
inactive: T-47D breast 82.9% | BT-549 breast 95.5% | MDA-MB-435 melanoma 98.6% | SW-620 colon 106% | MCF7 breast 55.1% | HCT-116 colon 101% | HCC-2998 colon 110% | KM12 colon 103%

[N-]=[N+]=NCC1OC(n2cnc3c(NC(=O)Nc4ccccc4)ncnc32)C2OC(=O)CC12 (centres undefined)
inactive: T-47D breast 103% | BT-549 breast 104% | MDA-MB-435 melanoma 109% | SW-620 colon 105% | MCF7 breast 92.3% | HCT-116 colon 101% | HCC-2998 colon 107% | KM12 colon 106%

COc1ccc(C2C3=C(COC3=O)N(CCO)c3cc4c(cc32)OCO4)cc1OC (centres undefined)
active: MDA-MB-435 melanoma 5.99%
inactive: T-47D breast 87.5% | BT-549 breast 80.5% | SW-620 colon 61.6% | MCF7 breast 64.3% | HCT-116 colon 68.6% | HCC-2998 colon 74.5% | KM12 colon 62.4%
